Read-out in test [1]: X-box binding protein 1 (XBP1), XBP1 (gene 7494)
Kind of test: LTEA_HepaRG_XBP1: Life Technologies and Expression Analysis (LTEA) Assay for X-box binding protein 1 (XBP1) using HepaRG (AID 2283540; active = hit-call score of the fitted dose curve at least 0.9, where 1 is the maximum; inactive = score below 0.9). Conditions: mRNA level, 48 h; actives raise or lower the signal. In short, it runs like this: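 Differentiated human HepaRG cells in serum-free induction medium were exposed in duplicate for 48 h to eight half-log concentrations up to 100 uM in 0.5% DMSO. XBP1 mRNA was quantified by qRT-PCR, normalised to ACTB, GAPDH and POLR2A, with bidirectional fitting against DMSO.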

A short description of test [2]: LTEA_HepaRG_LDH_cytotoxicity: Cytotoxicity Assessment in the Life Technologies and Expression Analysis (LTEA) Assay (AID 2283563).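 As to AC50: LDH activity released into spent culture medium as a marker of cell death.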 An outline of the steps: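 Differentiated human HepaRG cells, plated 48 h beforehand, were switched to serum-free induction medium and exposed for 48 h to eight half-log concentrations (top 100 uM) in 0.5% DMSO. LDH was measured in spent medium; activity was fitted relative to DMSO vehicle.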

A short description of test [3]: TOX21_p53_BLA_p2_viability: Viability Assessment in the Tox21 HCT-116 p53 Agonism Beta-lactamase Assay, Phase 2 (AID 2283591).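 Also: compound exposure lasted 16 h at 37 °C; actives lower the ATP signal meaning cytotoxicity.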 In short, it runs like this: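 HCT-116 p53-bla cells (4000/well) rested 5 h at 37C, then received compounds in DMSO (217-fold dilution) for 16 h at 37C, 5% CO2. After the CCF4 read, CellTiter-Glo was added; ATP luminescence was read after 30 min at room temperature.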

Test [4] deals with Cellular tumor antigen p53 (Homo sapiens) (UniProt P04637). Kind of test: TOX21_p53_BLA_p2_ratio: Tox21 HCT-116 p53 Agonism Beta-lactamase Assay, Ratio, Phase 2 (AID 2283592). In short, it runs like this:
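HCT116 cells carrying a p53-responsive beta-lactamase reporter were plated, incubated 5 h at 37C, then dosed with compounds in DMSO (217-fold dilution) for 16 h. CCF4-AM substrate was added for 2 h at room temperature; the 460/530 nm emission ratio gave gain-of-signal activity relative to DMSO.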

Test [5] is described as follows: TOX21_p53_BLA_p3_viability: Viability Assessment in the Tox21 HCT-116 p53 Agonism Beta-lactamase Assay, Phase 3 (AID 2283593).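 Also: cells exposed to compound for 16 h before reading.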 An outline of the steps: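 HCT-116 cells (4000/well) rested 5 h at 37C, then got DMSO compounds by pin tool (217-fold dilution) for 16 h at 37C, 5% CO2. After the bla read, CellTiter-Glo was added and luminescence read at 30 min, room temperature.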

Test [6] addresses Cellular tumor antigen p53 (Homo sapiens) (UniProt P04637). Kind of test: TOX21_p53_BLA_p3_ratio: Tox21 HCT-116 p53 Agonism Beta-lactamase Assay, Ratio, Phase 3 (AID 2283596). An outline of the steps:
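HCT116 p53-bla cells (4000/well) given compound in DMSO (217-fold dilution) after 5 h, incubated 16 h at 37C. CCF4-AM substrate 2 h at room temperature; 460/530 nm emission ratio, gain fitted against DMSO.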

The nature of test [7]: TOX21_p53_BLA_p4_viability: Viability Assessment in the Tox21 HCT-116 p53 Agonism Beta-lactamase Assay, Phase 4 (AID 2283597).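 Also: hits lower the luminescence signal meaning cytotoxicity.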 In short, it runs like this: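 HCT116 p53-bla cells (4000/well) rested 5 h at 37C, then received compounds in DMSO (217-fold dilution) for 16 h at 37C, 5% CO2. CellTiter-Glo was added after the CCF4-AM read, and luminescence was read after 30 min at room temperature.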

Test [8] concerns the target Cellular tumor antigen p53 (Homo sapiens) (UniProt P04637). Description: TOX21_p53_BLA_p5_ratio: Tox21 HCT-116 p53 Agonism Beta-lactamase Assay, Ratio, Phase 5 (AID 2283599). An outline of the steps: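 HCT-116 cells carrying a p53-inducible beta-lactamase reporter were seeded at 4000 cells/well and dosed after 5 h with compound in DMSO (217-fold dilution). After 16 h at 37C, CCF4-AM substrate was added for 2 h, and the 460/530 nm emission ratio was scored as gain-of-signal versus DMSO.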

Test [9] in a line: TOX21_p53_BLA_p5_viability: Viability Assessment in the Tox21 HCT-116 p53 Agonism Beta-lactamase Assay, Phase 5 (AID 2283600). In short, it runs like this: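 Cells were plated at 4000/well, rested 5 h at 37C, then given compounds in DMSO (217-fold dilution) for 16 h at 37C, 5% CO2. Following the CCF4-AM beta-lactamase read, CellTiter-Glo was added and luminescence was read after 30 min at room temperature.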

The target of test [10] is Cellular tumor antigen p53 (Homo sapiens) (UniProt P04637). Kind of test: TOX21_p53_BLA_p4_ratio: Tox21 HCT-116 p53 Agonism Beta-lactamase Assay, Ratio, Phase 4 (AID 2283601). An outline of the steps: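 HCT116 cells carrying an inducible beta-lactamase reporter were plated at 4000 cells/well, rested 5 h, then exposed to compounds in DMSO (217-fold dilution) for 16 h at 37C. CCF4-AM substrate was loaded 2 h at room temperature; 460/530 nm emission ratio scored gain-of-signal versus DMSO.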
Sequence of Cellular tumor antigen p53 (Homo sapiens) (P04637 whole entry, looked up): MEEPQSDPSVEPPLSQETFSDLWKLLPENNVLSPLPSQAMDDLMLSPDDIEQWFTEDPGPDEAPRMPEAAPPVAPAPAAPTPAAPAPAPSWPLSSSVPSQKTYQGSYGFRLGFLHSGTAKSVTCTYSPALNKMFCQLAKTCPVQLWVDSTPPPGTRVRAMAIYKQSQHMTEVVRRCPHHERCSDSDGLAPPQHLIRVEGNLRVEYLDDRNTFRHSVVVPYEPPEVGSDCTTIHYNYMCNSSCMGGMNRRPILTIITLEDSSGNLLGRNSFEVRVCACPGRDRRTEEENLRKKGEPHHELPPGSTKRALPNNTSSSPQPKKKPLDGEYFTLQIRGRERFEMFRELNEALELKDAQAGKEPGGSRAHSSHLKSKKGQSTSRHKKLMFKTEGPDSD

Test [11] in a line: Tanguay_ZF_120hpf_YSE_legacy: (Legacy) Oregon State University Tanguay Lab 120 Hour Post-fertilization zebrafish Assay for Yolk Sac Edema (AID 2283634). In short, it runs like this:
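Tropical 5D wild-type embryos, dechorionated with pronase at 4 hpf, were exposed singly from 6 hpf to 120 hpf under static, sealed, dark conditions at 28C with 0.64% DMSO final. Yolk sac edema was scored present/absent by brightfield microscopy.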

A short description of test [12]: Tanguay_ZF_120hpf_AXIS_legacy: (Legacy) Oregon State University Tanguay Lab 120 Hour Post-fertilization zebrafish Assay for Body Axis Malformation (AID 2283635).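 As to AC50: potency for an increased fraction of larvae scored with body axis malformation.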 In short, it runs like this:
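Tropical 5D wild-type zebrafish embryos, dechorionated with pronase at 4 hpf, were placed singly in wells at 6 hpf and exposed statically to test chemical (0.64% DMSO final) at 28C until 120 hpf, then scored by brightfield for body axis defects.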

The nature of test [13]: Tanguay_ZF_120hpf_EYE_legacy: (Legacy) Oregon State University Tanguay Lab 120 Hour Post-fertilization zebrafish Assay for Eye Malformation (AID 2283636).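 Also: binary presence or absence of eye malformation scored by brightfield in 120 hpf larvae.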 In short, it runs like this:
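Dechorionated wild-type Tropical 5D zebrafish embryos were exposed statically from 6 hpf, one per well, to 120 hpf at 28C in sealed, foil-covered plates with 0.64% DMSO. Eye malformation was scored present/absent by brightfield microscopy against DMSO controls.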

Test [14] can be described thus: Tanguay_ZF_120hpf_JAW_legacy: (Legacy) Oregon State University Tanguay Lab 120 Hour Post-fertilization zebrafish Assay for Jaw Malformation (AID 2283638).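 As to AC50: active means more embryos with jaw malformation than DMSO controls.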 An outline of the steps: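 Tropical 5D wild-type embryos, dechorionated with pronase at 4 hpf, were placed singly per well at 6 hpf and statically exposed at 28C until 120 hpf (0.64% DMSO final). Jaw malformation scored as present/absent by brightfield microscopy at 120 hpf, analyzed relative to DMSO.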

A short description of test [15]: Tanguay_ZF_120hpf_OTIC_legacy: (Legacy) Oregon State University Tanguay Lab 120 Hour Post-fertilization zebrafish Assay for Otic Vesicle Malformation (AID 2283639). In short, it runs like this:
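Embryos from 5D wild-type adults exposed in plates; DMSO 0.64% v/v final. Sealed, light-protected, 28C, static to 120 hpf. Otic vesicle malformation recorded as binary endpoint; gain-of-signal fitted vs DMSO.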

Test [16] can be described thus: Tanguay_ZF_120hpf_PE_legacy: (Legacy) Oregon State University Tanguay Lab 120 Hour Post-fertilization zebrafish Assay for Pericardial Edema (AID 2283640). An outline of the steps: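 Tropical 5D wild-type zebrafish embryos were exposed statically to 120 hpf at 28C, sealed and foil-covered, in 0.64% DMSO final. Pericardial edema was scored present/absent by brightfield microscopy; dead embryos were not scored.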

Test [17] in a line: Tanguay_ZF_120hpf_BRAI_legacy: (Legacy) Oregon State University Tanguay Lab 120 Hour Post-fertilization zebrafish Assay for Brain Malformation (AID 2283641). In short, it runs like this: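 Tropical 5D wild-type zebrafish embryos were exposed statically in sealed, foil-covered plates at 28C until 120 hpf, with 0.64% (vol/vol) final DMSO. Brain malformation was scored present/absent by brightfield microscopy, relative to DMSO baseline.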

Test [18] can be described thus: Tanguay_ZF_120hpf_SNOU_legacy: (Legacy) Oregon State University Tanguay Lab 120 Hour Post-fertilization zebrafish Assay for Snout Malformation (AID 2283637). In short, it runs like this:
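Tropical 5D wild-type zebrafish embryos, dechorionated with pronase at 4 hpf, were exposed singly from 6 hpf to 120 hpf statically at 28C in 0.64% DMSO. Snout malformation was scored present/absent by brightfield microscopy, fitted against DMSO.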

Test [19] can be described thus: Tanguay_ZF_120hpf_MORT_legacy: (Legacy) Oregon State University Tanguay Lab 120 Hour Post-fertilization zebrafish Assay for Mortality (AID 2283633).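 As to AC50: fitted as increase in binary mortality versus DMSO negative control.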 In short, it runs like this:
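Dechorionated Tropical 5D wild-type zebrafish embryos, one per well from 6 hpf, were statically exposed at 28C in the dark until 120 hpf (0.64% DMSO final). Mortality was scored as present/absent by brightfield microscopy, fitted positively versus DMSO.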

Where “and” joins values, the source holds several entries; their conditions need not be identical. Equal entries are not always repeated. Records with an inconclusive call do not appear. Some structures have more than one record in an assay (separate samples or runs), and their calls can disagree. Calls of active or inactive are those of the source. The calls were made as follows, unless noted: active = hit-call score of the fitted dose curve at least 0.9, where 1 is the maximum; inconclusive = response in the unintended direction; inactive = score below 0.9.

Turning to `Cc1cccc2ccccc12`, the compound was classed as inactive in [1], in [2], in [3], in test [4], in [5] and in test [6]. The call in test [7], in test [8], in [9], in test [10], in test [11] and in [12] was inactive. Moreover, the call in test [13], in [14], in test [15], in test [16] and in test [17] was inactive.

For orientation: AC50 means the concentration at which the activity in the assay is half-maximal. Turning to `CCN(Cc1cccc(S(=O)(=O)O)c1)c1ccc(C(=C2C=CC(=[N+](CC)Cc3cccc(S(=O)(=O)O)c3)C=C2)c2ccccc2S(=O)(=O)[O-])cc1`, the outcome in test [1], in test [2], in test [4], in test [5], in test [6] and in test [8] was inactive. For the same compound, the compound was called inactive in test [9], in test [10], in [11], in test [12], in [13] and in [18]. The result in [14], in test [15] and in test [16] was inactive. Moreover, the AC50 in test [3] was 19.4 µM (active); in test [7], 35.5 µM (active).

Regarding `O=C(O)Cc1cc(I)c(Oc2ccc(O)c(I)c2)c(I)c1`, the AC50 is 75 µM (active) in [1]; 2.06 µM (active) and 5.75 µM (active) in [3]; 899 nM (active) and 4.4 µM (active) in [4]; 15.9 µM (active) in test [5]; 1.64 µM (active) and 8.48 µM (active) in test [6]; 19 µM (active) and 5.82 µM (active) in test [7]. Further, the AC50 in test [8] is 1.95 µM (active) and 16.7 µM (active); in [9] it was 21.8 µM (active); in test [10], 3.33 µM (active) and 5.61 µM (active); in test [12], 0.0871 µM (active); in test [14], 0.089 µM (active). Besides, the result in test [2], in test [5], in test [9], in [19], in test [11] and in test [13] was inactive. The outcome in [15], in test [16] and in test [17] was inactive.

With `CC(C)(C)c1csc(-c2cc3cc(OCc4ccccc4CC(=O)O)ccc3o2)n1`, the outcome in test [1], in test [9], in test [11], in test [12], in [13] and in test [14] was inactive. In addition, the outcome in [15], in [16] and in [17] was inactive. Also, the AC50 in test [2] was 76.6 µM (active); in [3] it was 25.5 µM (active); in test [4] it was 36.2 µM (active); in test [5] it was 46.1 µM (active); in test [6] it was 27.9 µM (active); in test [7], 46.1 µM (active). Moreover, the AC50 is 47 µM (active) in [8], 49.9 µM (active) in test [10] and 25.9 µM (active) in test [19].

In the case of `Cc1cc(F)ccc1-c1cc(N2CC[C@@H](O)[C@H]2CO)ncc1N(C)C(=O)C(C)(C)c1cc(C(F)(F)F)cc(C(F)(F)F)c1`, the call in test [1], in test [11], in [12], in [13], in test [14] and in test [15] was inactive. The concentration at half-maximal activity (AC50) in [2] is 30.9 µM (active); in test [3], 11 µM (active); in test [4] it was 21.8 µM (active); in [5] it was 30.7 µM (active); in test [6], 45.3 µM (active); in [7], 27.3 µM (active). Besides, the values for the AC50 in [8], in test [9] and in test [10] were 36 µM (active), 23.7 µM (active) and 26.4 µM (active), respectively.

Values taken from PubChem BioAssay (EPA / NIEHS).
